These results are taken from PubChem BioAssay (NCATS).

One assay concerns HaCat. In words: Cytotoxic Profiling of Annotated Libraries Using Quantitative High-Throughput Screening (AID 1296008). Further: nearly all actives have a fitted effect of over 60% in size. The following applies: Five cell lines viability, CellTiter-Glo ATP luminescence, 48-72 h; max response: stronger effect = lower value. An outline of the steps:
(§1)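 Cytotoxicity was measured as CellTiter-Glo ATP luminescence, read after 10 min at room temperature. Compound treatment of the cells lasted 48 or 72 hr at 37 degrees Celsius in a qHTS format.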
Background: ATP-based viability assays read luminescence as a measure of living cells.

The subject of another assay is KB-3-1. Described as above. To be noted: Five cell lines viability, CellTiter-Glo ATP luminescence, 48-72 h; max response: stronger effect = lower value. An outline of the steps: as §1
Another assay has as its system NIH3T3. Described as above. To be noted: Five cell lines viability, CellTiter-Glo ATP luminescence, 48-72 h; max response: stronger effect = lower value. A digest of the protocol:
as §1

A further assay has as its system MCC-26. Description: qHTS assay to identify novel small-molecules to repurpose for Merkel cell carcinoma treatment (AID 1296009). Further: nearly all actives have a fitted effect of over 60% in size. The following applies: MCC and control cell lines, CellTiter-Glo viability, 72 h; series mostly up to 46 µM. An outline of the steps:
(§2)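 Cell viability, measured as CellTiter-Glo luminescence, was normalized between DMSO and no-cell wells. The cells had been exposed to 8- or 11-point compound dilutions for 72 hr at 37 degree celsius.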
(In qHTS, concentration-response curves come from the screen itself.)

A further assay deals with UISO. The assay is described as above. To be noted: MCC and control cell lines, CellTiter-Glo viability, 72 h; series mostly up to 46 µM. A digest of the protocol:
as §2

The subject of the next assay is C33A. Description: Primary qHTS to identify gynecologic anti-cancer compounds using libraries of approved drugs and bioactive compounds (AID 1345084). Further: nearly all actives have a fitted effect of over 55% in size. To be noted: Gynecologic cancer cell panel viability, ATPlite luminescence, 48 h; series mostly up to 57.5 µM. An outline of the steps: (§3)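 Cytotoxicity screen measuring ATP content by luciferase luminescence. Each compound is applied at five concentrations for 48 h at 37 C with 5% CO2.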

The subject of a further assay is CAOV3. The description is as above. The following applies: Gynecologic cancer cell panel viability, ATPlite luminescence, 48 h; series mostly up to 57.5 µM. A digest of the protocol: as §3
The subject of another assay is CASKI. Described as above. To be noted: Gynecologic cancer cell panel viability, ATPlite luminescence, 48 h; series mostly up to 57.5 µM. A digest of the protocol: as §3
For the next assay, the system named is Hek293T. The assay is described as above. The following applies: Gynecologic cancer cell panel viability, ATPlite luminescence, 48 h, control line for the selectivity index; series mostly up to 57.5 µM. A digest of the protocol:
as §3

The subject of the next assay is JEG-3. The description is as above. The following applies: Gynecologic cancer cell panel viability, ATPlite luminescence, 48 h; series mostly up to 57.5 µM. A digest of the protocol: as §3
The subject of another assay is OV90. The assay is described as above. The following applies: Gynecologic cancer cell panel viability, ATPlite luminescence, 48 h; series mostly up to 57.5 µM. A digest of the protocol:
as §3

In the next assay the test system is MKL-1. In words: qHTS assay to identify novel small-molecules to repurpose for Merkel cell carcinoma treatment (AID 1296009). Further: nearly all actives have a fitted effect of over 60% in size. To be noted: MCC and control cell lines, CellTiter-Glo viability, 72 h; series mostly up to 46 µM. A digest of the protocol:
as §2

The test system of a further assay is MKL-2. Described as above. The following applies: MCC and control cell lines, CellTiter-Glo viability, 72 h; series mostly up to 46 µM. An outline of the steps: as §2
The next assay concerns WaGa. Described as above. The following applies: MCC and control cell lines, CellTiter-Glo viability, 72 h; series mostly up to 46 µM. A digest of the protocol: as §2
The next assay deals with HeLa. In words: Primary qHTS to identify gynecologic anti-cancer compounds using libraries of approved drugs and bioactive compounds (AID 1345084). Further: nearly all actives have a fitted effect of over 55% in size. The following applies: Gynecologic cancer cell panel viability, ATPlite luminescence, 48 h; series mostly up to 57.5 µM. An outline of the steps: as §3
For the next assay, the system named is MCC-13. In words: qHTS assay to identify novel small-molecules to repurpose for Merkel cell carcinoma treatment (AID 1296009). Further: nearly all actives have a fitted effect of over 60% in size. The following applies: MCC and control cell lines, CellTiter-Glo viability, 72 h; series mostly up to 46 µM. A digest of the protocol: as §2
For a further assay, the system named is Es-2. In words: Primary qHTS to identify gynecologic anti-cancer compounds using libraries of approved drugs and bioactive compounds (AID 1345084). Further: nearly all actives have a fitted effect of over 55% in size. To be noted: Gynecologic cancer cell panel viability, ATPlite luminescence, 48 h; series mostly up to 57.5 µM. A digest of the protocol: as §3

Several values for one entry are separate records, joined by “and”; a condition that tells them apart may be missing. Equal entries are not always repeated. Inconclusive results are not listed. Values without a mark were called inactive. Activity calls are given as the source filed them. The call rests on the fitted dose curve; in most records, active means well fitted curve in the direction sought with a large enough effect; inconclusive means small, poorly fitted or top-dose-only effect, or another doubt; inactive means no such curve, though single readings can be large; an effect the other way counts as inactive or inconclusive.
On the % scale 0 is the no-effect control and ±100 the full control effect; potency means the concentration at half of the fitted maximal effect.

As to `COc1cc2c(Oc3ccc(-c4cnc(Nc5ccc(F)cc5)n(C)c4=O)cc3F)ccnc2cc1OCCCN1CCOCC1`, the Potency with HaCat is 23.5 µM (active); in the assay with KB-3-1, 9.35 µM (active); with NIH3T3 it was 526 nM (active) and 5.8 µM (active); with MCC-26 it was 7.43 µM (active); in the assay with UISO, 11.8 µM (active). The Potency result with C33A, in the assay on CAOV3, in the assay on CASKI, with Hek293T, in the assay with JEG-3 and in the assay with OV90 was “inactive” each time.
In the case of `CN(C)CC=CC(=O)Nc1cc2c(Nc3ccc(F)c(Cl)c3)ncnc2cc1O[C@H]1CCOC1`, the max response in the assay on HaCat is -151%. For the same molecule, the Potency with KB-3-1 was 4.18 µM (active); in the assay with NIH3T3 it was 3.72 µM (active); in the assay on MKL-1, 14.8 µM (active); in the assay with MKL-2, 5.26 µM (active); in the assay with UISO it was 14.8 µM (active); with WaGa it was 14.8 µM (active).
As to `CC1(C)CC(=O)c2c(C(F)(F)F)nn(-c3ccc(C(N)=O)c(NC4CCC(OC(=O)CN)CC4)c3)c2C1` (stereo unspecified), the Potency with HaCat is 2.35 µM (active) and 517 nM (active); with KB-3-1 it was 0.105 µM (active); in the assay on NIH3T3 it was 418 nM (active) and 366 nM (active); with UISO, 0.264 µM (active); with OV90, 0.355 µM (active). Also, the Potency result in the assay with MKL-2, in the assay on HeLa and with JEG-3 was “inactive” in each case.
As to `C1=CCOCc2cc(ccc2OCCN2CCCC2)Nc2nccc(n2)-c2cccc(c2)OCC1`, the Potency in the assay on HaCat is 4.69 µM (active); in the assay with KB-3-1, 2.96 µM (active); with NIH3T3, 7.43 µM (active); with MCC-26 it was 9.35 µM (active); in the assay with MKL-2, 11.8 µM (active); in the assay on UISO, 11.8 µM (active). For the same molecule, in the assay with WaGa, the Potency was 9.35 µM (active).
With `CC1=C(CO)C(=O)O[C@@H]([C@@H](C)[C@H]2CC[C@H]3[C@@H]4C[C@H]5O[C@]56[C@@H](O)C=CC(=O)[C@]6(C)[C@@H]4CC[C@]23C)C1`, the Potency in the assay on HaCat is 2.64 µM (active); in the assay with KB-3-1, 1.05 µM (active); in the assay with NIH3T3, 2.09 µM (active); with MCC-13 it was 0.662 µM (active); with MKL-2, 0.132 µM (active); in the assay on UISO, 0.743 µM (active). The Potency in the assay with WaGa is 0.264 µM (active).
Take `COc1cc(=C2C=c3ccccc3=N2)[nH]c1=Cc1[nH]c(C)cc1C`: the Potency in the assay with HaCat is 20.9 µM (active); in the assay with KB-3-1 it was 3.72 µM (active); in the assay with NIH3T3, 18.7 µM (active); with UISO it was 13.2 µM (active); in the assay with WaGa it was 23.5 µM (active).
As for `Cc1cc(CN2CCN(c3c(Br)cnc4nc(-c5ccc(N6CCN(C)CC6)cc5)[nH]c34)CC2)no1`, the Potency was 2.35 µM (active) in the assay on HaCat; 18.7 µM (active) and 16.4 µM (active) in the assay on KB-3-1; 13.2 µM (active) and 1.46 µM (active) in the assay with NIH3T3; 3.32 µM (active) in the assay with MKL-1; 26.4 µM (active) in the assay with MKL-2; 1.58 µM (active) in the assay on HeLa. The Potency entry with MCC-26, with C33A, with CASKI, in the assay with Es-2, in the assay on Hek293T and in the assay with JEG-3 was “inactive” in each case. In addition, in the assay with OV90, the Potency entry is “inactive”.
With `O=C(Nc1cc(C(F)(F)F)cc(C(F)(F)F)c1)c1cc(Cl)ccc1O`, the Potency in the assay with HaCat was 2.64 µM (active) and 2.91 µM (active); in the assay with KB-3-1 it was 264 nM (active) and 731 nM (active); in the assay with NIH3T3, 3.32 µM (active) and 5.8 µM (active); in the assay on UISO, 2.35 µM (active); in the assay on C33A it was 3.16 µM (active); in the assay with CAOV3, 8.91 µM (active). Besides, the Potency is 3.55 µM (active) in the assay on CASKI; 5.01 µM (active) with Es-2; 2.24 µM (active) in the assay on HeLa; 2.51 µM (active) in the assay on Hek293T; 8.91 µM (active) with OV90.
Take `CC(=O)Nc1nc(C)c(-c2ccc(Cl)c(S(=O)(=O)NCCO)c2)s1`: the Potency was 6.51 µM (active) in the assay on HaCat; 9.35 µM (active) with KB-3-1; 3.32 µM (active) and 2.59 µM (active) with NIH3T3; 5.9 µM (active) with WaGa; 14.1 µM (active) with CAOV3; 12.6 µM (active) in the assay on CASKI. For the same molecule, the Potency result with JEG-3 is “inactive”.
As to `O=C(NCCCNc1nc(Nc2cccc(NC(=O)N3CCCC3)c2)ncc1I)c1cccs1`, the Potency in the assay with HaCat was 18.7 µM (active); with KB-3-1, 13.2 µM (active); in the assay with NIH3T3, 2.09 µM (active); with MCC-13 it was 9.35 µM (active); with UISO it was 16.6 µM (active); in the assay with WaGa it was 9.35 µM (active). For the same molecule, the Potency result in the assay on MKL-2 was “inactive”.
In the case of `Cc1nc(N)ncc1-c1nc(N2CCOCC2)c2sc(C(C)(C)O)cc2n1`, the Potency in the assay on HaCat is 41.8 nM (active) and 130 nM (active); with KB-3-1, 3.66 µM (active); with NIH3T3 it was 1.87 µM (active) and 920 nM (active); in the assay with C33A, 1.78 µM (active); with CASKI, 0.501 µM (active); in the assay on Hek293T, 3.16 µM (active). In the assay on OV90, the Potency was 3.55 µM (active). Also, the Potency entry in the assay on MCC-13 is “inactive”.
For the molecule `CCn1nnc2c(N3CCOCC3)nc(-c3ccc(NC(=O)Nc4ccc(C(=O)N5CCN(C)CC5)cc4)cc3)nc21`, the Potency in the assay with HaCat was 662 nM (active) and 1.16 µM (active); in the assay on KB-3-1, 11.8 nM (active) and 146 nM (active); in the assay on NIH3T3, 0.517 µM (active); in the assay with MKL-2 it was 0.0105 µM (active); in the assay on UISO, 0.0332 µM (active); with CAOV3, 0.316 µM (active). Further, the Potency is 0.251 µM (active) in the assay on CASKI, 1.12 µM (active) in the assay on Es-2 and 0.631 µM (active) in the assay on Hek293T. The Potency result in the assay with MCC-13 and in the assay on C33A was “inactive” each time.
`O=C(C=Cc1cccc(S(=O)(=O)Nc2ccccc2)c1)NO`: the Potency with HaCat was 15.2 µM (active); in the assay with KB-3-1 it was 6.05 µM (active); in the assay on NIH3T3, 10.8 µM (active); in the assay with MKL-1 it was 7.62 µM (active); in the assay on MKL-2, 3.4 µM (active); in the assay on UISO it was 34 µM (active). In addition, the Potency in the assay with WaGa was 3.03 µM (active).
Consider `Cc1c(CN2CCN(S(C)(=O)=O)CC2)sc2c(N3CCOCC3)nc(-c3cnc(N)nc3)nc12`, for which the Potency with HaCat is 0.0418 µM (active); in the assay with KB-3-1, 0.0833 µM (active); in the assay with NIH3T3, 148 nM (active) and 517 nM (active); in the assay with MCC-26, 0.833 µM (active); in the assay on MKL-2, 0.118 µM (active); in the assay with UISO it was 0.264 µM (active). Moreover, the Potency in the assay on C33A is 1.58 µM (active); in the assay with CASKI, 0.708 µM (active); in the assay with HeLa, 2 µM (active); in the assay with Hek293T, 0.501 µM (active); with OV90, 1.41 µM (active).
In the case of `CN(C)CCCN=c1c2ccccc2n(C)c2[nH]c(=O)n(C)c(=O)c12`, the Potency with HaCat is 18.7 µM (active); in the assay with NIH3T3, 23.5 µM (active); with MKL-1, 10.5 µM (active); in the assay with MKL-2, 14.8 µM (active); in the assay with UISO it was 20.9 µM (active); in the assay on WaGa, 7.43 µM (active).
